Among the data in the supplement of paper PMC10849652 are log2 fold change values, retold here.

Test in all cases: log2 fold change, soluble protein after heating vs DMSO (PISA); higher = thermal stabilisation; K562 cells, 10 uM, 30 min; active = over 0.2 and 3.5 SD of the protein, either way, in both replicates (recomputed)
Compound in experiment [1]: NC(=O)Nc1cc(-c2cccc(F)c2)sc1C(=O)N[C@H]1CCCNC1
In a few lines:
(§1)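 Aliquots of K562 cells (2×10^6 cells/mL) treated with 10 μM compound for 30 min were heated for 3 min over 48°C-58°C. After pooling and extraction in PBS with 0.5% NP-40 at 4°C, soluble protein from a 21,000xg, 90 min spin was quantified by TMTpro 16plex LC-MS/MS with channel sums equalised. Thermal stability is expressed against control samples, from duplicates, as a log2 fold change.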

Compound in experiment [2]: NC(=O)c1cnc(N[C@@H]2CCCC[C@@H]2N)nc1Nc1cccc(-n2nccn2)c1
In a few lines: as §1

Compound in experiment [3]: NCC(=O)Nc1ccc(-n2nc(C(F)(F)F)cc2-c2ccc3c(ccc4ccccc43)c2)cc1
In a few lines: as §1

Compound in experiment [4]: Nc1ccccc1NC(=O)c1ccc(CNC(=O)OCc2cccnc2)cc1 [entinostat]
In a few lines:
as §1

Compound in experiment [5]: O=C1NC(=O)C(c2cnc3ccccn23)=C1c1cn2c3c(cc(F)cc13)CN(C(=O)N1CCCCC1)CC2
In a few lines:
as §1

Compound in experiment [6]: O=C(CCCCCCNC(=O)c1cnc(N(c2ccccc2)c2ccccc2Cl)nc1)NO [citarinostat]
An outline of the steps: as §1

Compound in experiment [7]: c1cc(OCCN2CCCCC2)cc(-c2n[nH]c3ccc(-c4nnc[nH]4)cc23)c1
An outline of the steps: as §1

Compound in experiment [8]: NC1(c2ccc(-c3nc4ccn5c(=O)[nH]nc5c4cc3-c3ccccc3)cc2)CCC1
In a few lines:
as §1

Compound in experiment [9]: O=C(O)c1ccc2c(c1)nc(Nc1cccc(Cl)c1)c1ccncc12 [silmitasertib]
An outline of the steps:
as §1

Compound in experiment [10]: O=C(CCCCCCC(=O)Nc1ccccc1)NO [vorinostat]
In a few lines: as §1

Targets with a hit are over-represented here; the source holds about 7,900 in all. About 0.6% of all pairs of compound and target were hits. Values without a mark were called inactive.

Sequence of UniProt Q9BZL4 (Q9BZL4 whole entry, looked up): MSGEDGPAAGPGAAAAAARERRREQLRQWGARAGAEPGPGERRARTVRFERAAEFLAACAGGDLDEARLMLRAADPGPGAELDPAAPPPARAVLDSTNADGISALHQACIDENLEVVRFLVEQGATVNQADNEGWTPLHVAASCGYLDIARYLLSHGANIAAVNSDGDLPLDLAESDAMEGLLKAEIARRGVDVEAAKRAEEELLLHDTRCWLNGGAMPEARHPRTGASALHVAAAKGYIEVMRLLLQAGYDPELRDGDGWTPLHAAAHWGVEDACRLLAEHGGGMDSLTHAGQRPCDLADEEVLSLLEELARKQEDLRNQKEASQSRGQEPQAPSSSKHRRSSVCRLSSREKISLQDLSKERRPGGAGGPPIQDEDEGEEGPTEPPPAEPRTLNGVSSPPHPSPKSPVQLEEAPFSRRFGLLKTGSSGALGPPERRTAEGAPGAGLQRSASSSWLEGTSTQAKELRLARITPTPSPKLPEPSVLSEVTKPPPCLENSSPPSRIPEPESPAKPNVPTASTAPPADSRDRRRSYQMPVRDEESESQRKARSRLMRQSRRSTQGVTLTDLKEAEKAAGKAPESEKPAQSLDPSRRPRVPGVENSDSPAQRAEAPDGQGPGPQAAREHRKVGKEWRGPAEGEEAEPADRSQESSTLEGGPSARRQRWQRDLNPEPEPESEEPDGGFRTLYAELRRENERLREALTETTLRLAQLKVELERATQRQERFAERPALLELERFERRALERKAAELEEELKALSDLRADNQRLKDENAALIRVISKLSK
Sequence of UniProt Q15173 (Q15173 whole entry, looked up): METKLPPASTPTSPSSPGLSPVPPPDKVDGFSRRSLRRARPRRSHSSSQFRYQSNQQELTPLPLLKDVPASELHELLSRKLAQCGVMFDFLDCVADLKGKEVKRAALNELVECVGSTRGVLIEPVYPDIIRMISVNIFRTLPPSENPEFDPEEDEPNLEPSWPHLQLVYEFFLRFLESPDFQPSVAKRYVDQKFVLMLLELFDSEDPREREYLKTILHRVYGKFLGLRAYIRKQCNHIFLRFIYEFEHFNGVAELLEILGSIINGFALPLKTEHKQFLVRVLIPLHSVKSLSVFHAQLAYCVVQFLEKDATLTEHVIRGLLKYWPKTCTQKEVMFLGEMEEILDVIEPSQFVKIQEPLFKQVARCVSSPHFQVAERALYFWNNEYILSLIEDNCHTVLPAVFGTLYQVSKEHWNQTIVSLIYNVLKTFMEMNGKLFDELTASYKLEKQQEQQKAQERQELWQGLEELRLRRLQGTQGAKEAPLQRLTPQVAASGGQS
Sequence of UniProt Q86UU1 (Q86UU1 whole entry, looked up): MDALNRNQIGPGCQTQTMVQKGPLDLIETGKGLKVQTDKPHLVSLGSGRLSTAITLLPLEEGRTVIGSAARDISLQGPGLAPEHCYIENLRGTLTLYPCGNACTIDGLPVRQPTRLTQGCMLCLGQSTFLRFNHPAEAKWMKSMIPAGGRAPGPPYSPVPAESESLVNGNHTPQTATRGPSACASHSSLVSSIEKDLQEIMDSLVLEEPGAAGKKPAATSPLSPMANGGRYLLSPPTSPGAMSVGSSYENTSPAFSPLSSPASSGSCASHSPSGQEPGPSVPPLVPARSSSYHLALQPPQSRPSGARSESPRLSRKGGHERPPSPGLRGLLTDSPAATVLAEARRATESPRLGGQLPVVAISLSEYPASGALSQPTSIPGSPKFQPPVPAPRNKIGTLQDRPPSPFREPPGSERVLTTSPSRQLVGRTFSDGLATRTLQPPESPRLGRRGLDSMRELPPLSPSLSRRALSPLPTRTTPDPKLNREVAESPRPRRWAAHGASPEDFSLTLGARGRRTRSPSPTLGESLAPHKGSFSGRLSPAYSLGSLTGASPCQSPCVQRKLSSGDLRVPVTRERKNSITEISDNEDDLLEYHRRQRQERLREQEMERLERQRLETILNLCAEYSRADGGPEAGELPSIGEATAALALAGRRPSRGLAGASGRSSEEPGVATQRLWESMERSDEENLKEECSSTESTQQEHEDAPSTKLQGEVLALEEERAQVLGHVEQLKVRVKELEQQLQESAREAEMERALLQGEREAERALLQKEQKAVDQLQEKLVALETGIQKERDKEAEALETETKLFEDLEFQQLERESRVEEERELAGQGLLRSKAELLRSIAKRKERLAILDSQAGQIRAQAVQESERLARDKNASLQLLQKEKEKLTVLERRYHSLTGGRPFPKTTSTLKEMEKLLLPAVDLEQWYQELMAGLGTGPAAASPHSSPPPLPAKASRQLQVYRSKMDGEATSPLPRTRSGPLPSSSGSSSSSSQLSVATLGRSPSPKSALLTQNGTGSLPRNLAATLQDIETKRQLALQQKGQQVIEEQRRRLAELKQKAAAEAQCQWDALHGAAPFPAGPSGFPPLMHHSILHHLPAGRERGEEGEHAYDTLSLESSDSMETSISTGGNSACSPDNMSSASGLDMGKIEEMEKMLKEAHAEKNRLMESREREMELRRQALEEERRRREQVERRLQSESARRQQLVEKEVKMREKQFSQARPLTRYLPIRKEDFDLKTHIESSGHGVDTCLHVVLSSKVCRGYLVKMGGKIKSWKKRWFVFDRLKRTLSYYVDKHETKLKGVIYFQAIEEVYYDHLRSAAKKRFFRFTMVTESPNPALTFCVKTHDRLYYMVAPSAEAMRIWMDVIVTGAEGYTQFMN
Sequence of UniProt P11309 (P11309 whole entry, looked up): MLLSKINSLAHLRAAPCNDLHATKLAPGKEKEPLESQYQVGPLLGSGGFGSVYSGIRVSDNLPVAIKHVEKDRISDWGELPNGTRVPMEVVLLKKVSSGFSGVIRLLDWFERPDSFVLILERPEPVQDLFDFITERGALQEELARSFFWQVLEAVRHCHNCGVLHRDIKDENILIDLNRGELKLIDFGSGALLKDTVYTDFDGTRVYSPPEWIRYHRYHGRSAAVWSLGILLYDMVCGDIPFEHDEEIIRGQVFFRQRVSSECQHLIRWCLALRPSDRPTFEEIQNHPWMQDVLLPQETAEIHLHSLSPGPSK
Sequence of UniProt Q13362 (Q13362 whole entry, looked up): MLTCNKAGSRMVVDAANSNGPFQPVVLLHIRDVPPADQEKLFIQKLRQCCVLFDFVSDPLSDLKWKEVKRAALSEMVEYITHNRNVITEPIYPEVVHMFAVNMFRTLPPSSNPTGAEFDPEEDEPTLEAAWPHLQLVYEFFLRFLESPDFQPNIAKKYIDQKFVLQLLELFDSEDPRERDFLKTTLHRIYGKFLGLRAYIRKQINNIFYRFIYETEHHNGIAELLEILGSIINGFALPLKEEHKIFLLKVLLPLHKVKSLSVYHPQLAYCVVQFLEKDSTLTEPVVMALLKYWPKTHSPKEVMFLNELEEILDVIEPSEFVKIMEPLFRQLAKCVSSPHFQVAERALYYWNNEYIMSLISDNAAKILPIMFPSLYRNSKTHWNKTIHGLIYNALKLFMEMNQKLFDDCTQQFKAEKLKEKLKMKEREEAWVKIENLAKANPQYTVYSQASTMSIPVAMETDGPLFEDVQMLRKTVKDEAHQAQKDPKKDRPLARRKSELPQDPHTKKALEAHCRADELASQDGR
Sequence of UniProt P27815 (P27815 whole entry, looked up): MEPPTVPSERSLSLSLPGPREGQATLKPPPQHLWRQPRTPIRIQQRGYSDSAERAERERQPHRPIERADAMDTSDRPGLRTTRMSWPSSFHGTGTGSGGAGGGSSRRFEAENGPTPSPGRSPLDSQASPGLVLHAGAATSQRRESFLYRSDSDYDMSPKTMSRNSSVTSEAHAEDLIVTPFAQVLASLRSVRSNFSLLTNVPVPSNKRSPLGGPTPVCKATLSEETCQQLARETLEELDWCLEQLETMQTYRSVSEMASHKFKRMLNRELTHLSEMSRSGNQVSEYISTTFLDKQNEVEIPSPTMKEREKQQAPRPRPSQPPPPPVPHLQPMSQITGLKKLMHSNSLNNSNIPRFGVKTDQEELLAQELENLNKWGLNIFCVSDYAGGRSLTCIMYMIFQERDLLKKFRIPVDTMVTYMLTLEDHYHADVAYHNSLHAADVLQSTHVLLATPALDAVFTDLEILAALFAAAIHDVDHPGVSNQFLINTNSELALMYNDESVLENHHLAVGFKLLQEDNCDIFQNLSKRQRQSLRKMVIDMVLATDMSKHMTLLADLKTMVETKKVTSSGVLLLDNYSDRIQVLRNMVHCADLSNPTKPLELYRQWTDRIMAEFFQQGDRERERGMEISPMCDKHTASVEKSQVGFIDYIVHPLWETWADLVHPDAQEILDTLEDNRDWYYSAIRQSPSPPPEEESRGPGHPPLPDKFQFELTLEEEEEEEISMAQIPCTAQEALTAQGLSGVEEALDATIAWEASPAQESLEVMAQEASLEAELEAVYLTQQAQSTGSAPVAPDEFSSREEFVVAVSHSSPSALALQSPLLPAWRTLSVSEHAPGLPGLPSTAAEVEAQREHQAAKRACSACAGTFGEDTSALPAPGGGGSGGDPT
Sequence of UniProt Q14442 (Q14442 whole entry, looked up): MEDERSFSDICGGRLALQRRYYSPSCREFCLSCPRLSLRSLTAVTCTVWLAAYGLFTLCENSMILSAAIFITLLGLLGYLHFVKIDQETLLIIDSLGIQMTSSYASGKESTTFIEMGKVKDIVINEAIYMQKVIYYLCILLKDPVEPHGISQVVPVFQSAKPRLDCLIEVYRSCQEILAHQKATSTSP
Sequence of UniProt O75365 (O75365 whole entry, looked up): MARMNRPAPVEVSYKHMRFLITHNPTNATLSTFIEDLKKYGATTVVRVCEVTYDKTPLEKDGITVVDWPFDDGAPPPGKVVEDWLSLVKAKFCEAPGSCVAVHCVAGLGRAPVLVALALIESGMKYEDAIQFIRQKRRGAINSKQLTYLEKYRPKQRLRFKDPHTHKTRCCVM

In the case of PEX5 isoform 4 (UniProt P50542), the log2 fold change in experiment [1] is 0.019; in experiment [2], 0.002; in [3] it was 0.041; in experiment [4], 0; in experiment [5], 0.163.

Consider PDE4A (UniProt P27815), for which the log2 fold change in [2] is -0.67 (active); in experiment [3] it was 0.047; in experiment [5], -0.017.

For the target PDE4DIP (UniProt E9PS60), the log2 fold change was -0.172 in experiment [3], 0.06 in experiment [6] and -0.051 in experiment [7].

For the target PCBP2 (UniProt F8VZX2), the log2 fold change in experiment [8] is 0.158; in experiment [9] it was 0.193.

Regarding PPP2R5B (UniProt Q15173), the log2 fold change in experiment [2] is 0.017; in [8] it was -0.167; in experiment [3] it was -0.006; in experiment [10] it was 0.112; in experiment [6], 0.122; in experiment [9] it was 0. In addition, the log2 fold change in experiment [7] was 0.127.

In the case of PHLDB1 isoform 2 (UniProt Q86UU1), the log2 fold change was 0.112 in experiment [2]; -0.057 in experiment [8]; -0.186 in experiment [3]; 0.229 in experiment [10]; -0.014 in experiment [6]; 0.045 in [9]. For the same target, the log2 fold change was -0.178 in experiment [5] and -0.117 in [7].

In the case of PSMC3 (UniProt E9PLG2), the log2 fold change was -0.62 in [1]; -0.077 in [8]; 0.117 in experiment [3]; -0.438 in experiment [4]; 0.097 in experiment [9]; -0.327 in experiment [5].

Turning to PIM1 isoform 2 (UniProt P11309), the log2 fold change in experiment [8] is 0.388; in experiment [10], -0.123; in experiment [9], 0.575.

Turning to PPP1R12C (UniProt Q9BZL4), the log2 fold change was -0.151 in experiment [1]; -0.031 in [8]; -0.022 in experiment [3]; 0.072 in [4]; 0.487 in experiment [10]; -0.008 in [6]. Moreover, the log2 fold change is 0.122 in experiment [9], -0.073 in experiment [5] and -0.278 in [7].

As for POLR2E (UniProt P19388), the log2 fold change in [2] is 0; in [8], -0.021; in experiment [3], -0.02; in experiment [10], -0.115; in experiment [6], -0.001; in experiment [9], 0.134. Also, the figures for the log2 fold change in experiment [5] and in experiment [7] were 0.117 and -0.088, respectively.

As to PPP2R5C isoform 2 (UniProt Q13362), the log2 fold change was -0.183 in [8], 0.069 in experiment [6], -0.064 in experiment [9] and 0.105 in experiment [7].

For the target PIAS4 (UniProt Q8N2W9), the log2 fold change in experiment [8] is 0.094; in experiment [10] it was -0.014; in [9] it was -0.271; in [5], -0.404.

With PHC3 isoform 7 (UniProt Q8NDX5), the log2 fold change in experiment [1] is 0.158; in experiment [8], -0.125; in [4], 0.1; in [6] it was 0.172; in [9] it was -0.018; in experiment [5], 0.567 (active). Also, the log2 fold change in [7] is -0.014.

Turning to PTP4A3 (UniProt O75365), in experiment [3], the log2 fold change was -0.105.

Regarding PIGH (UniProt Q14442), the log2 fold change in experiment [2] is -0.021; in [8], -0.087; in experiment [3] it was -0.021; in experiment [10], 0.18; in [6] it was 0.031; in experiment [9] it was 0.093. Moreover, the log2 fold change in [5] was -0.128; in experiment [7], -0.05.
